Screens: PubChem BioAssay, National Center for Advancing Translational Sciences (NCATS)
The list is not random: actives were taken first. Their share in the collection is about 4.7%.
TRHR agonist: agonists of human TRH receptor | P34981 | hit rate 0.18% among 360,000 | activation, % at 2 µM | TRHR cells, calcium flux fluo-8, FDSS agonist mode; note: 0% is about no effect
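In this calcium-flux screen, cells bearing human TRHR are dye-loaded with fluo-8, baselined for 10 cycles, then exposed to library compounds; positive kinetic calcium responses during the agonist phase mark hits, with TRH as control.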
TRHR PAM: allosteric enhancers of human TRH receptor. TRHR cells, fluo-8 calcium fluorescence, EC20 TRH enhancement. AID 493056. P34981. enhancement, % at 2 µM. hit rate 0.66% among 360,000; in the data active = enhancement above about 30%; note: 0% is about no effect
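Enhancer read-out: after compound pinning and an initial kinetic agonist-mode read, an EC20 of TRH (10 nM final) was injected and fluo-8 calcium signal (Ex 480/Em 530) followed at 1 s/cycle for 100 cycles in TRHR-expressing cells.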
D1 ag: agonists of human D1 dopamine receptor. P21728. HEK293 T-REx D1 cells, calcium flux, agonist mode. activation, % at 2 µM. hit rate 1% among 360,000. AID 504660; note: 0% is about no effect
Target sequence (P21728 whole entry, looked up): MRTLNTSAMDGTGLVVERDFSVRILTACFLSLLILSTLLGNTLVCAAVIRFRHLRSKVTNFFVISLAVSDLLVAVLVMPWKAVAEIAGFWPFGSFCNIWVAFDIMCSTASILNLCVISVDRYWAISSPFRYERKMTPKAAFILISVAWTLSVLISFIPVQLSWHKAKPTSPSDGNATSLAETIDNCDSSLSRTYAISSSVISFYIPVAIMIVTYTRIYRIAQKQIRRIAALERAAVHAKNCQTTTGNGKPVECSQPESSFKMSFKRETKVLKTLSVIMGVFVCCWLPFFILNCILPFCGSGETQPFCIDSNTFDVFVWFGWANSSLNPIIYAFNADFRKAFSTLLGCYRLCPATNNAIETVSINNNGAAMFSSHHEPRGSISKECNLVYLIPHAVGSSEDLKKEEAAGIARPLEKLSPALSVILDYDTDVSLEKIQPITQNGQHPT
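Agonism was scored from calcium flux recorded over 180 s (1 read/s) after pintool compound addition, following a 10-cycle baseline. Cells were inducible force-coupled HEK293 TREx D1, plated overnight at 30 C and loaded with no-wash calcium dye.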
D1 antag: human D1 dopamine receptor antagonism; P21728; HEK293 TREx D1 cells, calcium flux, dopamine EC80; hits give low values; activity change, negative = inhibition, % at 10 µM; hit rate 3.2% among 360,000; AID 504652; in the data active = activity change below about -30%; note: % is set by controls: 0 for no effect and ±100 for the full control effect
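Using tetracycline-induced force-coupled D1 Hek293 cells and a calcium dye, signals were followed for 180 s after compound, then for 180 s after EC80 dopamine, to detect inhibitors.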
D1 PAM: enhances dopamine response at the human D1 receptor; P21728; HEK293 TREx D1 cells, calcium flux, dopamine EC20 potentiation; potentiation, % at 10 µM; hit rate 0.036% among 360,000; in the data active = potentiation above about 30%; note: 0% is about no effect
An asterisk follows results filed as active; · = not tested or not shown; ! = a repeat was not active. Cut-off read from the data, not from the text of the source, unless noted: active = activation above about 30%; inactive = the rest.

SMILES | TRHR agonist | TRHR PAM | D1 ag | D1 antag | D1 PAM
COc1cc2c(cc1OC)C1O[C@](CCCCN3C(=O)c4ccccc4C3=O)(C2)Oc2c1c(=O)oc1ccc(F)cc21 | 0 | -1 | 1 | 12 | -1
COc1cccc(OCC(O)CN2CCC(Cc3ccccc3)CC2)c1 (stereo not given) | 0 | -2 | 20 | -31* | -6
CCOC(=O)C1CCN(c2ncnc3c2[nH]c2cccc(OC)c23)CC1 | 0 | 9 | 0 | -11 | -4
O=C1/C(=C\c2cccc([N+](=O)[O-])c2O)SC(=S)N1Cc1ccccc1 | 0 | -1 | 6 | -26 | 0
Cc1ccc(NC(=O)CSc2nc3ccc(NC(=O)c4cccs4)cc3s2)c(C)c1 | 1 | -1 | 0 | -17 | -1
N#C/C(=C\c1cccs1)Sc1nc2ccccc2s1 | 2 | -6 | 8 | -35* | -7
Cc1ccc(NC(=O)C(=O)NCc2ccc(/C=C(/C#N)C(=O)NCc3cccnc3)o2)cc1 | -1 | 9 | 13 | -29 | -11
Cc1ccc(NC(=O)CSc2nc(=O)n3cc(C)ccc3n2)c(C)c1 | 0 | -5 | 3 | -35* | -6
COc1ccc(C)cc1NC(=O)CN(c1ccc(F)cc1)S(C)(=O)=O | -1 | 10 | -1 | 2 | 1
CCOc1ccc(NC(=O)c2cnc3sc(N4CCOCC4)nn3c2=O)cc1 | -1 | 10 | 2 | -2 | -4
CC(=O)c1ccc(N2CCN(c3nc4ccccc4c4nc(-c5cccc(C)c5)nn34)CC2)cc1 | 0 | -1 | 2 | 8 | 3
COC(=O)C1=C(C)NC(=O)NC1c1c(O)ccc2ccccc12 (stereo not given) | 0 | 35* | 1 | 8 | -1
CCOC(=O)c1ccc(NC(=O)c2c(NCc3cc(OC)c(OC)cc3OC)sc3c2CCCC3)cc1 | 0 | 4 | 2 | 1 | 6
CCc1sc(-c2c(C#N)c(N)nc3c2CCCCCC3)cc1[N+](=O)[O-] | 4 | 3 | 73* | 22 | 20
Cn1c(CNC(=O)c2ccccc2)nnc1SCC(=O)Nc1nccs1 | 0 | -1 | 2 | -7 | -4
CCOc1ccc(-c2cc(CCCC(=O)NCCc3ccc(Cl)cc3)no2)cc1 | 0 | -5 | 11 | -23 | 0
COc1ccc(NS(=O)(=O)c2csc(C(=O)Nc3ccccc3)c2)cc1 | -1 | 0 | 17 | -42* | -5
CCCCn1c(N)c(N(CC(C)C)C(=O)Cc2ccc3c(c2)OCCO3)c(=O)[nH]c1=O | 0 | -1 | 2 | 7 | -2
COc1ccc(S(=O)(=O)n2ccc(C)n2)cc1C | 0 | 0 | -1 | 0 | 3
CCOC(=O)c1ccccc1NC(=O)c1c(-c2ccccc2)noc1C | 1 | 7 | 32* | -10 | -6
COC(=O)C1=C(C)NC(c2c(O)ccc3ccccc23)C(C(=O)OC)=C1C (stereo not given) | 1 | 9 | 2 | 4 | -1
CC(C)(C)c1ccc(C(=O)NCC(=O)OCc2ccc([N+](=O)[O-])cc2)cc1 | 0 | -7 | 10 | -35* | -8
Cc1cc(C)cc(NC(=O)N2CCCN(c3c(Cl)cncc3Cl)CC2)c1 | 0 | -7 | 0 | -33* | -4
Cc1nc(CC(=O)Nc2nc(C(C)(C)C)cs2)cs1 | -1 | 15 | 12 | -38* | -7
Oc1[nH]c(=S)sc1/C=C1\C(c2ccccc2)=Nc2ccccc21 | 9 | -7 | 38* | 0 | -7
SMILES | TRHR agonist | TRHR PAM | D1 ag | D1 antag | D1 PAM
Cc1ccc(Nc2sc(C(=O)c3ccc(F)cc3)c(N)c2S(=O)(=O)c2ccc(C)cc2)cc1 | 4 | 5 | 79* | -30* | -2
C/C(N)=C(/C#N)C(=O)COC(=O)c1cccc2ccccc12 | 1 | 1 | 3 | -34* | -10
COc1ccc(C(=O)Nc2nc(C)cc(C)n2)cc1 | 1 | 0 | 2 | 3 | -2
COc1cc(O)c(C(CCN2CCN(c3ccccc3)CC2)c2ccc(N(C)C)cc2)c(OC)c1 (stereo not given) | 0 | -1 | 1 | -80* | -9
CCN(CC)CCNCc1cc(Cl)c(OCC(=O)Nc2ccccc2)c(OC)c1 | 0 | 1 | 7 | -2 | -3
CC(NC(=O)C1CCC(CNS(=O)(=O)c2ccccc2)CC1)c1ccccc1 (stereo not given) | 1 | 6 | 11 | -41* | -8
Cc1ccccc1CCN(C(=O)CN1C(=O)c2ccccc2S1(=O)=O)C(C(=O)NCC1CCCO1)c1ccncc1 (stereo not given) | 0 | 3 | 1 | -12 | 0
O=C(CN1CCN(c2ccc([N+](=O)[O-])cc2)CC1)Nc1ccccn1 | 0 | 0 | 16 | -14 | -8
Cc1cccc(C(=O)N2CCN=C2SCc2ccc([N+](=O)[O-])cc2)c1 | 0 | 1 | 6 | 5 | 4
CCCCC(=O)NNC(=S)NC(=O)c1ccc(C)cc1 | 14 | 0 | 60* | -17 | 1
Cc1ccc(N2C(=O)C3C4C=CC(CNC(=S)Nc5ccc(F)cc5)(O4)C3C2=O)cc1 (stereo not given) | -1 | 6 | 7 | -7 | -5
CCc1ccccc1NC(=O)c1cccc(NC(=O)/C=C/c2ccco2)c1 | -1 | -5 | 9 | -36* | -18
CN1c2cccc3cccc(c23)N(C)C1c1cccs1 | -1 | -6 | 8 | -4 | -3
O=C(O)CCC(=O)NNC(=O)c1cccc(Br)c1 | -1 | 4 | 1 | 5 | -3
COc1ccc(NC(=O)CSc2nccn2Cc2ccccc2)c(OC)c1 | 0 | 1 | 9 | -36* | -7
COc1ccccc1NC(=O)N1CCN(c2cc(-c3ccccc3)nc3ncnn23)CC1 | -1 | -1 | 0 | -54* | 2
CC(=O)c1ccc(N2CCN(C(=O)Nc3ccc(C)cc3)CC2)cc1 | -1 | 8 | 7 | -40*! | -2
Cc1cc(O)c(C(c2cccc(F)c2)N2CCC(C)CC2)c(=O)n1Cc1ccco1 (stereo not given) | 0 | -2 | 2 | -6 | -1
Cc1cccc(N(CC(=O)NCCSc2ccc(Cl)cc2)S(C)(=O)=O)c1C | 0 | -7 | 2 | -6 | -2
COc1ccc(CCN2C(=O)CSC2c2cccc([N+](=O)[O-])c2)cc1OC (stereo not given) | 0 | -5 | -2 | -30* | -4
O=C(Cn1c(C(=O)NCC2CCCO2)cc2sccc21)c1ccccc1 (stereo not given) | -1 | -4 | 1 | -50* | -5
COc1cccc(NS(=O)(=O)c2c(C)nc3sccn3c2=O)c1 | 0 | -3 | 8 | -43* | 0
O=C(CCNS(=O)(=O)c1ccccc1)OCC(=O)c1ccc(F)cc1 | 0 | -8 | 17 | -40* | -3
COCCNC(=O)CCc1nnc2ccc(N3CCC(C)CC3)nn12 | 0 | 31* | 1 | 3 | -4
